The source of these data is the supplement of paper PMC12819154, “High-throughput peptide-centric local stability assay extends protein–ligand identification to membrane proteins, tissues and bacteria” (Nature Structural & Molecular Biology, 2025).
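Further: lysate desalted by size exclusion to strip endogenous ATP, peptide intensities built from DIA-NN precursor signals, and peptides missing any value discarded before comparison.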

Sequence of UniProt P09029 (P09029 whole entry): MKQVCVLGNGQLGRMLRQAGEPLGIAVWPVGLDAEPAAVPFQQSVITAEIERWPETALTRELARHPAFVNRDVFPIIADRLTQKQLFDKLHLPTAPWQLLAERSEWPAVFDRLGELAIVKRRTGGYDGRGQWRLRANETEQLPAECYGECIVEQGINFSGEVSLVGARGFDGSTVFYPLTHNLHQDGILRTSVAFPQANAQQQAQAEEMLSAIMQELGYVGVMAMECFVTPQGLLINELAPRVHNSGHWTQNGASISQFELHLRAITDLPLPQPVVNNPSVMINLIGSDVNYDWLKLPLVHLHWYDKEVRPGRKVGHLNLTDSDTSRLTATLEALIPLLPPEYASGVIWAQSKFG
Sequence of UniProt P0A9P6 (P0A9P6 whole entry): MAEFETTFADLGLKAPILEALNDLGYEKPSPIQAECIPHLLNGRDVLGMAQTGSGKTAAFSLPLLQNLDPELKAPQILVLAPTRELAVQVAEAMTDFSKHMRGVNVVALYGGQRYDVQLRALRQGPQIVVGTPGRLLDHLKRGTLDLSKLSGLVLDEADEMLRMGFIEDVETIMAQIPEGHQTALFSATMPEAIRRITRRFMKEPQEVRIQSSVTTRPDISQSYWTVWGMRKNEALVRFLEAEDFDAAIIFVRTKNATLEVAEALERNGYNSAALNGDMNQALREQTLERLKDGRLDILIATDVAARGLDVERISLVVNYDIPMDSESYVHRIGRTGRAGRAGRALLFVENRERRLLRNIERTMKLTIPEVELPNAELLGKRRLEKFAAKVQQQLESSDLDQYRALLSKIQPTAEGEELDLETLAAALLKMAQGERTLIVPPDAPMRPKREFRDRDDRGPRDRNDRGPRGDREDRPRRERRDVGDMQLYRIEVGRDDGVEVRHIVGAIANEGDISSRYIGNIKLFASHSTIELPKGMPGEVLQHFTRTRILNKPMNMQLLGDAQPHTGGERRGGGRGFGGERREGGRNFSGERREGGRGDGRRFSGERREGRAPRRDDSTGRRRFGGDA
Sequence of UniProt P00550 (P00550 whole entry): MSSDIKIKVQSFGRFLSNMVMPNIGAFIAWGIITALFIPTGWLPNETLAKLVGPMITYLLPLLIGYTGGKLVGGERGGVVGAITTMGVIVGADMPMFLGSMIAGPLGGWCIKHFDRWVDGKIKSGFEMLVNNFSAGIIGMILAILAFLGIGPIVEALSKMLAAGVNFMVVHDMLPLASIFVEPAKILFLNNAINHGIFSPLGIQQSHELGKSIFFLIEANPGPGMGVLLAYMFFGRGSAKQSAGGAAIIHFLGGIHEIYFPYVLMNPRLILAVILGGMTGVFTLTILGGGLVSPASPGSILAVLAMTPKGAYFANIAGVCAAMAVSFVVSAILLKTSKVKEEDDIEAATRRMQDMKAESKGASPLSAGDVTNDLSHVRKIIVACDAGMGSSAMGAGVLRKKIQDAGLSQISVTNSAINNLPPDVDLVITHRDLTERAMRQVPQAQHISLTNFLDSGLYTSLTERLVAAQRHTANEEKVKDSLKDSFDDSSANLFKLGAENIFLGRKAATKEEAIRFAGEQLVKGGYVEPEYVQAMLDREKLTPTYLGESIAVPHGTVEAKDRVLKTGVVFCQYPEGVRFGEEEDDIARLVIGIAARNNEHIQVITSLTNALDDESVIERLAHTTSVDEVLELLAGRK
Sequence of UniProt P07013 (P07013 whole entry): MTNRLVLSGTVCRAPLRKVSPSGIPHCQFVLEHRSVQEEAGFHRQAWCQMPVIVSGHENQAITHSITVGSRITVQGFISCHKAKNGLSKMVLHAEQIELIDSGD
Sequence of UniProt P27828 (P27828 whole entry): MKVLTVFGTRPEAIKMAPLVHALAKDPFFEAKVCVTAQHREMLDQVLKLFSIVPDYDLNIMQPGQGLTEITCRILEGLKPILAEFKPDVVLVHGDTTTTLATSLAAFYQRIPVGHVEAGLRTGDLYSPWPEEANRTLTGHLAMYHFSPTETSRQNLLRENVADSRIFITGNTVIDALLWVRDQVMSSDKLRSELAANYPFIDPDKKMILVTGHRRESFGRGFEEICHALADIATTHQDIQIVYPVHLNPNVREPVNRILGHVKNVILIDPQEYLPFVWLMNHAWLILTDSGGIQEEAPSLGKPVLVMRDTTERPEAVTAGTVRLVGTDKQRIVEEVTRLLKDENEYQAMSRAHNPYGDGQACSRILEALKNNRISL
Sequence of UniProt P27300 (P27300 whole entry): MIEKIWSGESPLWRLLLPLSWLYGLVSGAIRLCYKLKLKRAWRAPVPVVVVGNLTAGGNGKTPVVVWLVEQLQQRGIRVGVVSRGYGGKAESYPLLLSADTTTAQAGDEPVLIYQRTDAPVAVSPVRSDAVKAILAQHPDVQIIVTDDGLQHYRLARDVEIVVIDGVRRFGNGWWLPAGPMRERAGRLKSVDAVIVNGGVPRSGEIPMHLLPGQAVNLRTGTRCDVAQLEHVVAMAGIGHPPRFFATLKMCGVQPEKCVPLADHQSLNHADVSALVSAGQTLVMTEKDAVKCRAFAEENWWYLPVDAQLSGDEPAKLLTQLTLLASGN
Sequence of UniProt P06959 (P06959 whole entry): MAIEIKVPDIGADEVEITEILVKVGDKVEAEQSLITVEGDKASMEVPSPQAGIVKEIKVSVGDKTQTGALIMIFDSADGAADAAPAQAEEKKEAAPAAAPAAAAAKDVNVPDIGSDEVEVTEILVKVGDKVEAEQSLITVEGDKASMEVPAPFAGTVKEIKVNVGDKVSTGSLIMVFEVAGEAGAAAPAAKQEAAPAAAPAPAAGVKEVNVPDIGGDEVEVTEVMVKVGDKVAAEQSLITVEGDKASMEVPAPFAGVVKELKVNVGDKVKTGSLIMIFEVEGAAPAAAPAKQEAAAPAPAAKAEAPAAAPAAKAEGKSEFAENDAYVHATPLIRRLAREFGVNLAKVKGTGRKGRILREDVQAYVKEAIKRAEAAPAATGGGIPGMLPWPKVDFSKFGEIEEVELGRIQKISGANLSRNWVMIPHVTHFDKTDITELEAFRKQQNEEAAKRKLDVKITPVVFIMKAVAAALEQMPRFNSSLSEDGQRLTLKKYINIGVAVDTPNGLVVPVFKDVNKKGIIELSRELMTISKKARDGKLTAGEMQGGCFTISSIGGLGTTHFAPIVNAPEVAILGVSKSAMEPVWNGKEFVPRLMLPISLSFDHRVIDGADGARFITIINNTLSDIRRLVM
Sequence of UniProt P28631 (P28631 whole entry): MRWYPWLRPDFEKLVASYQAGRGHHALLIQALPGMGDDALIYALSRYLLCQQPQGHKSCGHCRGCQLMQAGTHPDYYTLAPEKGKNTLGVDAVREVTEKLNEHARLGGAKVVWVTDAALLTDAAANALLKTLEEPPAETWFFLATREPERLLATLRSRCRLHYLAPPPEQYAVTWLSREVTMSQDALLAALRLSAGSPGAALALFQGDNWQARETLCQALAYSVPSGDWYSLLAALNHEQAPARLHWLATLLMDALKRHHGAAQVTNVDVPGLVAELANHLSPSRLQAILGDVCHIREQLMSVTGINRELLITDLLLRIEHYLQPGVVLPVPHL
Sequence of UniProt P0AB96 (P0AB96 whole entry): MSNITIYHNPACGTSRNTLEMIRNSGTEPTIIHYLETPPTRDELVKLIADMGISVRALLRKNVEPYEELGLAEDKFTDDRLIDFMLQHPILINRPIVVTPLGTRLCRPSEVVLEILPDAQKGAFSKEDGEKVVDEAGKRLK
Sequence of UniProt P77721 (P77721 whole entry): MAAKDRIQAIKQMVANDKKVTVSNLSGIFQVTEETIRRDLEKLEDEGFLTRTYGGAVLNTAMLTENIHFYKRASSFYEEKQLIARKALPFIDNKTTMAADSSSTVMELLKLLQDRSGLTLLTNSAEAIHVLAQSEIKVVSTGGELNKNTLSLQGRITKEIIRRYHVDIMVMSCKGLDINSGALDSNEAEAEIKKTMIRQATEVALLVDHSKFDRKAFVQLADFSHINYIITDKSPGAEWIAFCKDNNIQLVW
Sequence of UniProt P00579 (P00579 whole entry): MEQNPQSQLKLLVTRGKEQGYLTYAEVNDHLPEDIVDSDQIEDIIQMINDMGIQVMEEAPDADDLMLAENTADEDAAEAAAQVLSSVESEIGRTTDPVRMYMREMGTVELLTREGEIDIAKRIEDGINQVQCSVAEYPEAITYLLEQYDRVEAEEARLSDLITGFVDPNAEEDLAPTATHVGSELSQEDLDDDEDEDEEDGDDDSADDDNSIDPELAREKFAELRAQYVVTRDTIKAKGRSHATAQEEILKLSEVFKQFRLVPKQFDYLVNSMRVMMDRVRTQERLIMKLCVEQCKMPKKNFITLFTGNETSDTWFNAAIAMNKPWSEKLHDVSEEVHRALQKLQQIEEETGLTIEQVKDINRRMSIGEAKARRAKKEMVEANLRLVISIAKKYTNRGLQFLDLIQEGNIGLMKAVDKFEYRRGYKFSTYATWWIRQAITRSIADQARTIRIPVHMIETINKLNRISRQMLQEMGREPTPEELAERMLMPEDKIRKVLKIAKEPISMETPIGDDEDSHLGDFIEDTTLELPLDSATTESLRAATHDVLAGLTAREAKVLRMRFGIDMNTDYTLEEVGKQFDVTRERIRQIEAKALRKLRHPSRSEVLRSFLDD
Sequence of UniProt P08194 (P08194 whole entry): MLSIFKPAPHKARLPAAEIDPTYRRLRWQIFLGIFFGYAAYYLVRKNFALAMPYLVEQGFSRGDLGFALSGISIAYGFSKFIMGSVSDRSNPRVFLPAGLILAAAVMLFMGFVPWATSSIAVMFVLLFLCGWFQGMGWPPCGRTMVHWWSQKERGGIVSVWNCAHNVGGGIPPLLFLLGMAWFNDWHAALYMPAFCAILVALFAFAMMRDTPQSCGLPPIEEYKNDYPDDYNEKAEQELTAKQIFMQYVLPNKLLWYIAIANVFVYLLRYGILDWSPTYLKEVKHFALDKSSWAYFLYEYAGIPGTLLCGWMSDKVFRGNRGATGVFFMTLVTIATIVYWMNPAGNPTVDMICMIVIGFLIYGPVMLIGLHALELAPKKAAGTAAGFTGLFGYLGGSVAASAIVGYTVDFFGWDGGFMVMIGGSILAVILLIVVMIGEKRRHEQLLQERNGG

Compound in this assay: Nc1ncnc2c1ncn2[C@@H]1O[C@H](COP(=O)(O)OP(=O)(O)OP(=O)(O)O)[C@@H](O)[C@H]1O [adenosine 5'-triphosphate]
The assay is described as follows: log2 fold change of tryptic peptide abundance, ligand vs vehicle (limited proteolysis) (log2 ratio); higher = more trypsin-susceptible (destabilized). As to conditions: ligand concentration: 5 mM; sample: E. coli desalted lysate; replicate design: treated before aliquoting. The method, then: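 HT-PELSA: desalted E. coli K-12 BW25113 lysate (with 12 mM MgCl2) incubated with 5 mM ATP (pH 7) or water for 30 min at 25 C, then a 4 min trypsin pulse at 22 C. Peptides were quantified by DIA-MS (4 replicates). Value is the peptide log2 fold change (treated/control); negative = stabilized. Scale: negative = ligand-stabilized region.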
On to “UniProt P76134 (peptide sequence: TMNSVQLTAQK, peptide start residue: 298)”, for which the log2 fold change is -0.467.
As to “UniProt P09029 (peptide sequence: DVFPIIADR, peptide start residue: 72)”, the log2 fold change was -2.73.
In the case of “UniProt P77306 (peptide sequence: TLSPEDLR, peptide start residue: 123)”, the log2 fold change came to 0.57.
In the case of “UniProt P13000 (peptide sequence: TAGYKPVASGSEK, peptide start residue: 34)” it was -1.41.
Then “UniProt P0AB96 (peptide sequence: LCRPSEVVLEILPDAQK, peptide start residue: 105)”, with 0.492; and “UniProt Q46906 (peptide sequence: AEGFFCIHR, peptide start residue: 99)”, with -0.839; and “UniProt P0ADV7 (peptide sequence: LKNEQPQIR, peptide start residue: 42)”, with 0.525.
In the case of “UniProt P77754 (peptide sequence: DLNLTDAQK, peptide start residue: 54)” it was -0.35; in that of “UniProt P37349 (peptide sequence: LIAKGPEAEEALIAFR, peptide start residue: 217)”, 0.492.
Regarding “UniProt P43340 (peptide sequence: KIQVTELDLYRR, peptide start residue: 34)”, the log2 fold change came out at 1.23.
Turning to “UniProt P17169 (peptide sequence: LKSNIEEVR, peptide start residue: 530)”, the log2 fold change was -0.459.
Turning to “UniProt P68398 (peptide sequence: EVPVGAVLVHNNR, peptide start residue: 27)”, the log2 fold change was determined as 0.483.
In the case of “UniProt P75796 (peptide sequence: VHGLLPGKDAAAR, peptide start residue: 430)” it was 1.01; in that of “UniProt P39161 (peptide sequence: QILAALIK, peptide start residue: 203)”, 0.746.
For the target “UniProt P0ABM9 (peptide sequence: DEAQEQQFR, peptide start residue: 27)”, the log2 fold change amounted to 0.867.
Take “UniProt P02358 (peptide sequence: TKHAVTEASPMVK, peptide start residue: 92)”: the log2 fold change was 0.374.
With “UniProt P0A9P6 (peptide sequence: RFMKEPQEVR, peptide start residue: 200)”, the log2 fold change was -2.4.
Take “UniProt P29013 (peptide sequence: SREEYLQSQVNMLWR, peptide start residue: 204)”: the log2 fold change is -0.636.
On to “UniProt P76222 (peptide sequence: LLAVADWR, peptide start residue: 97)”, for which the log2 fold change is -0.698.
As for “UniProt P37617 (peptide sequence: DEQAAEEPQASR, peptide start residue: 113)”, the log2 fold change is 2.93.
In the case of “UniProt P76206 (peptide sequence: FEFGPGVR, peptide start residue: 152)” it was 1.15; in that of “UniProt P04949 (peptide sequence: NQSALSSSIER, peptide start residue: 21)”, 0.651; in that of “UniProt P13035 (peptide sequence: IGLFMYDHLGK, peptide start residue: 103)”, 0.643.
With “UniProt P00550 (peptide sequence: GASPLSAGDVTNDLSHVRK, peptide start residue: 361)”, the log2 fold change was found to be 0.413.
On to “UniProt P27300 (peptide sequence: SVDAVIVNGGVPR, peptide start residue: 190)”, for which the log2 fold change was -2.1.
For the target “UniProt P09832 (peptide sequence: HVTCAYR, peptide start residue: 313)”, the log2 fold change turned out to be 0.367.
In the case of “UniProt P37182 (peptide sequence: ESGVEAIPR, peptide start residue: 151)”, the log2 fold change is 0.522.
“UniProt P28631 (peptide sequence: YLLCQQPQGHK, peptide start residue: 47)”: the log2 fold change was -0.546.
For “UniProt P00805 (peptide sequence: SVFDTLATAAK, peptide start residue: 274)”, the log2 fold change was 0.366.
Take “UniProt P27828 (peptide sequence: DTTERPEAVTAGTVR, peptide start residue: 309)”: the log2 fold change was -0.6.
As for “UniProt P77721 (peptide sequence: VVSTGGELNK, peptide start residue: 138)”, the log2 fold change was -0.442.
For “UniProt P20083 (peptide sequence: VQDLQVVGTCGKR, peptide start residue: 147)”, the log2 fold change is -1.89.
With “UniProt P22188 (peptide sequence: LWCVFGCGGDRDK, peptide start residue: 380)”, the log2 fold change is -1.25.
As for “UniProt P07013 (peptide sequence: LVLSGTVCR, peptide start residue: 5)”, the log2 fold change is -0.606.
Consider “UniProt P08194 (peptide sequence: AEQELTAK, peptide start residue: 235)”, for which the log2 fold change was -0.739.
In the case of “UniProt P00579 (peptide sequence: EPTPEELAER, peptide start residue: 477)” it was 0.829; in that of “UniProt P11868 (peptide sequence: AWHEGHER, peptide start residue: 285)”, -1.02.
Consider “UniProt P06959 (peptide sequence: VDFSKFGEIEEVELGR, peptide start residue: 392)”, for which the log2 fold change stood at 0.812.
With “UniProt P23862 (peptide sequence: KRIQHQDFER, peptide start residue: 111)”, the log2 fold change was 1.03.
Consider “UniProt P46850 (peptide sequence: KDAEVIDEIPMAYK, peptide start residue: 368)”, for which the log2 fold change was -0.573.
